HepG2 tox – counter-screen for TGF-b inhibitors: cytotoxicity in HepG2 cells. HepG2 CAGA-GFP viability, ATP luminescence, 18 h. Potency, µM (doses to about 46.1 µM), for the others: at the top dose activity change, negative = cytotoxicity, most hits filed as cytotoxic. 410,000 compounds, 0.76% hits. AID 588856; also: potency is read from the fitted curve at half-maximal effect
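CellTiter-Glo luminescence gave cytotoxicity after 18 hours at 37 degrees C. The cells were HepG2 CAGA-GFP in 1% FBS DMEM, stimulated with 500 pg/mL TGF-beta after compound addition. %Activity was normalised to no-cell wells (complete cell-killing) and DMSO (no toxicity), and curves were fitted and classified.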
DT40 TDP1 CPT – DT40-hTDP1 cell growth loss with CPT; chicken DT40 Tdp1-/-;hTDP1 cells + 20 nM CPT, ATP luminescence, 48 h; Potency, µM (titrated, usually from 46.2 µM), without a hit: at the top dose activity change, negative = growth inhibition, actives largely listed as inhibitors; 420,000 compounds, 12% hits; also: potency is read from the fitted curve at half-maximal effect; % is scaled to controls: 0 for no effect and ±100 for the full control effect; nearly all actives have a fitted effect of over 55% in size
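Cell growth measured by CellTiter-Glo luminescence after a minimum 48 h, 37 C compound exposure with 20 nM CPT in Tdp1-knockout DT40 cells stably expressing hTDP1, seeded 400/well; qHTS titration format.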
IL-1B inflam inh – blocks inflammasome-driven IL-1 beta release; THP-1 LPS/ATP IL-1B secretion, AlphaLISA, 16 h; stronger effect = lower value; activity change, % at 57.5 µM; 360,000 compounds, 4.7% hits; in the data active = activity change below about -50%; inconclusive = mostly about -30% to -49%; also: % is scaled to controls: 0 for no effect and ±100 for the full control effect
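THP-1 cells pretreated 1 hr with compounds (up to 57.5 uM final), then stimulated with LPS (250 ng/mL final) plus ATP (1.25 mM final); secreted IL-1B measured by AlphaLISA after 16 hr, decreased signal indicating inhibition.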
TDP1 inh – inhibitors of human tyrosyl-DNA phosphodiesterase TDP1; Potency, µM (doses to about 130 µM), inactives show at the highest dose activity change, negative = inhibition, usual class: inhibitors; Q9NUW8; AID 485290; recombinant TDP1, AlphaScreen DNA substrate cleavage; 350,000 compounds, 0.28% hits; also: potency is read from the fitted curve at half-maximal effect; % is scaled to controls: 0 for no effect and ±100 for the full control effect; nearly all actives have a fitted effect of over 40% in size
Target sequence (Q9NUW8 whole entry, looked up): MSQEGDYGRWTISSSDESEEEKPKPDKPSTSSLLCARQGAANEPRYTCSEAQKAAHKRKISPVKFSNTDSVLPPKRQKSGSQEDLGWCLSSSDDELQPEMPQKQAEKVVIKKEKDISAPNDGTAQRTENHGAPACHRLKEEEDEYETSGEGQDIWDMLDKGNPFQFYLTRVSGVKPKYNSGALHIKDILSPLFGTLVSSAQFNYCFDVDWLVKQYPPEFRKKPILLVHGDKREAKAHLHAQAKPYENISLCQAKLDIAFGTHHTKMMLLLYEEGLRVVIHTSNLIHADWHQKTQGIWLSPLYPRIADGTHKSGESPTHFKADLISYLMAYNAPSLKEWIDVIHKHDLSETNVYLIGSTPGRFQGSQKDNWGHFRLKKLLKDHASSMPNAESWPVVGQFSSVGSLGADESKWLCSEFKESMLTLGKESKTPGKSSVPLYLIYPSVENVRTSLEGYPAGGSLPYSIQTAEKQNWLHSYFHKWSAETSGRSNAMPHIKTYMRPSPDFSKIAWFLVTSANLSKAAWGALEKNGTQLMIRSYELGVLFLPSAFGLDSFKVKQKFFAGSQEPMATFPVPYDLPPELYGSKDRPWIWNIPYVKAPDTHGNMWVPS
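Signal: AlphaScreen proximity between streptavidin donor and anti-FITC acceptor beads on intact substrate. Reaction: Tdp1 1 nM, substrate 15 nM final, 5 min RT after 15 min compound preincubation.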
DT40 TDP1 no CPT – qHTS for Inhibitors of human tyrosyl-DNA phosphodiesterase 1 (TDP1): qHTS in cells in absence of CPT | DT40 Tdp1-/- hTDP1 cells, no CPT, ATP luminescence, 48 h | Potency, µM (doses to about 46.2 µM), for inactives: top-dose activity change, negative = growth inhibition, usual class: inhibitors | 420,000 compounds, 15% hits; also: potency is read from the fitted curve at half-maximal effect; % is scaled to controls: 0 for no effect and ±100 for the full control effect; nearly all actives have a fitted effect of over 55% in size
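A cellular qHTS used chicken DT40 cells lacking endogenous Tdp1 but carrying stably transfected human TDP1. Compounds were applied without camptothecin, and cell growth kinetics were judged by ATP-dependent luminescence after ≥48 hr.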
TGFb SMAD3 inh – inhibitors of TGF-b signaling; AID 588855; Potency, µM (doses to about 46.1 µM), for inactives: at the highest dose activity, negative = inhibition, usual class: inhibitors; HepG2 CAGA-GFP TGF-b/SMAD3 reporter, GFP fluorescence, 18 h; TGF-beta stimulated, 500 pg/mL final; 410,000 compounds, 1.2% hits; also: potency is read from the fitted curve at half-maximal effect; % is scaled to controls: 0 for no effect and ±100 for the full control effect; nearly all actives have a fitted effect of over 65% in size
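Read-out: total well GFP (ex488/em500-530) summed from mean per-cell fluorescence. Cells: HEPG2 CAGA-GFP, 1% FBS DMEM, 18 h at 37 degrees C with 500 pg/mL final TGF-beta. Unstimulated wells served as the full-inhibition control; stimulated DMSO wells = 0%.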
* = called active by the depositor; ? = inconclusive; nt = not tested or not shown; [ ] = another dose, or the depositor's remark. An excerpt weighted towards active compounds, which were near 19% of everything screened. Unless noted, calls follow the shape of the dose curve; as a rule, active = well fitted curve in the direction sought with a large enough effect; inconclusive = small, poorly fitted or top-dose-only effect, or another doubt; inactive = no such curve, though single readings can be large; an effect the other way counts as inactive or inconclusive.

SMILES | HepG2 tox | DT40 TDP1 CPT | IL-1B inflam inh | TDP1 inh | DT40 TDP1 no CPT | TGFb SMAD3 inh
COc1cccc(C2=Cc3ccc(F)cc3C(CC(C)=O)N2c2ccc(-c3cc(OC)c(OC)c(OC)c3)cc2)c1 (centres undefined) | nt | -3.0% | -3.2 | nt | -13.6% | nt
Cc1ccc(NC(=O)COc2ccc3oc4c(c3c2)CCCC4)nc1 | 3.7% | ? | -1.4 | -4.7% | 8.2µM* | 1.3%
COc1ccc(S(=O)(=O)N2CCCCC2)cc1NC(=O)c1ccccc1 | -6.4% | 6.6% | 18.2 | -0.8% | -19.1% | -13.3%
CC(C)(C)OC(=O)N(Cc1ccccc1)Cc1ccc(OCc2cccc(NC(=O)C3CC3)c2)cc1 | -34.2% | ? | -13.5 | nt | ? | -29.4%
Cc1c(Cl)cccc1NC(=S)NCCc1ccc(C(F)(F)F)cc1 | -2.1% | ? | -102.2* | 5.3% | 16.4µM* | ?
Cc1nnc(NC(=O)CSc2nc3[nH]ncc3c(=O)[nH]2)s1 | 8.7% | ? | 20.8 | 5.8% | 14.6µM* | ?
CCOC(=O)c1c(C)[nH]c(N=Nc2ccccc2)c1C | -47.7% | ? | -3.1 | 11.6% | 23.1µM* | ?
CC(=O)Nc1ccc(S(=O)(=O)O)c2cc(S(=O)(=O)O)c(N=Nc3ccc(N=Nc4ccc(S(=O)(=O)O)cc4)c4ccc(S(=O)(=O)O)cc34)c(O)c12 | -25.8% | 8.91µM* | nt | nt | 12.6µM* | -5.7%
COC(=O)C[C@H]1C[C@@H]2c3cc(NC(=O)Nc4ccc(F)cc4)ccc3O[C@@H]2[C@@H](CO)O1 | -2.2% | -4.2% | 13.2 | nt | -8.8% | -1.6%
COc1cc(OC)cc(-c2c(-c3ccc(F)cc3)c3cc(-c4ccc(OC)nc4)ccc3n2C)c1 | 2.6% | ? | 5.8 | 2.6% | 23.1µM* | -6.2%
COc1cc(NC(=O)c2ccccc2Cl)c(OC)cc1NC(=O)CN1CCOCC1 | 3.6% | ? | -73.6* | 4.2% | ? | 6.5%
C/C(=N/Nc1nc(C)c(C)s1)c1cccc([N+](=O)[O-])c1 | -10.2% | 14.6µM* | 21.6 | nt | 23.1µM* | ?
COc1cc2cc(CNc3ccccc3)c(=O)n(CC(=O)Nc3cc(C)cc(C)c3)c2cc1OC | -15.7% | nt | nt | 8.5% | nt | 0.7%
O=C(C1COc2ccccc2O1)N1CCN(c2nc3c(F)cc(F)cc3s2)CC1 (centres undefined) | 0.0% | 20.6µM* | -22.7 | -1.1% | 14.6µM* | ?
Cc1[nH]n(-c2ccc([N+](=O)[O-])cc2)c(=O)c1C=NCCc1c(C)[nH]c2ccccc12 | -30.4% | 16.4µM* | 0.0 | 0.0% | 16.4µM* | -15.3%
O=C(COCc1cc(-c2ccc3c(c2)OCO3)on1)Nc1cc(C(F)(F)F)ccc1Cl | 0.8% | ? | nt | -1.2% | ? | 29.4%
Cc1ccc(C)c(NC(=O)N2CCC(CN3CCOCC3)CC2)c1 | 20.1% | -7.6% | nt | 2.5% | -11.4% | 29.6%
O=C1CN(C(=O)c2ccc(Br)o2)C(c2ccc(F)cc2)c2cc(Cl)ccc2N1 (centres undefined) | -0.9% | 16.4µM* | -5.6 | 3.4% | ? | ?
O=C(Cl)COCc1ccccc1 | nt | nt | nt | 8.9% | nt | nt
C[C@@H]1C(NC(=O)c2ccccc2)CC2CC1C2(C)C (some centres undefined) | -24.1% | ? | 6.6 | 10µM* | ? | -0.3%
CN(C)CCCN(C(=O)C1COc2ccccc2O1)c1nc2ccc(F)cc2s1 (centres undefined) | -12.0% | ? | -9.6 | 5.8% | ? | -8.3%
CCOC(=O)C1CCCN(C(=O)CSc2nnnn2C)C1 (centres undefined) | -34.1% | -1.0% | -4.5 | 0.0% | -3.6% | -2.0%
COc1cccc([C@@H]2Oc3ccc(Br)cc3C[C@H]2OC(=O)N[C@H]2CCCc3ccccc32)c1 | nt | nt | nt | 6.2% | nt | nt
CC(C)[C@H](NS(=O)(=O)c1cccc(Cl)c1)C(=O)OCC(=O)N1CCN(c2ccccc2)CC1 | 4.0% | 23.1µM* | -11.0 | 3.4% | 25.9µM* | -5.6%
Cc1nc2cnc(Oc3ccccc3)nc2n(C)c1=O | nt | -1.8% | nt | nt | -17.2% | nt
SMILES | HepG2 tox | DT40 TDP1 CPT | IL-1B inflam inh | TDP1 inh | DT40 TDP1 no CPT | TGFb SMAD3 inh
CC(=O)Nc1ccc(-c2csc(NC(=O)C3=COCCO3)n2)cc1 | -24.6% | ? | -11.4 | 0.5% | ? | 9.4%
C[C@@H]1/C=C\CC(=O)OC[C@H](C)C(=O)N2CCC[C@@H]2C(=O)OC1 | nt | nt | nt | 6.9%[21 µM] | nt | nt
CN(C)c1ccc(/C=C/c2c(Br)cnc3ccccc23)cc1 | -12.4% | ? | nt | nt | ? | 1.3%
COc1ccc(N=c2scc(-c3ccc(OC)cc3)n2CCO)cc1 | -36.5% | 20.6µM* | ? | 10.0% | 9.2µM* | -11.2%
COC(=O)c1ccc(NC(=O)CSC2=NCCN2)cc1 | -34.0% | ? | -53.4* | nt | 14.6µM* | ?
CCN(CC)c1ccc(-n2c(C)c(C(C)=O)c(C(C)=O)c2C)cc1 | -30.6% | 23.1µM* | -1.8 | 4.2% | 10.3µM* | -0.3%
COC(=O)[C@@]12C[C@@H](CC(=O)NCC3CCCCC3)C(=O)N(Cc3ccc4c(c3)OCO4)C1=CCC(C)(C)C2 | nt | ? | -54.3* | nt | ? | nt
COCCNC(=O)C1CCCN(Cc2ccccc2)CC1 (centres undefined) | 2.8% | -21.6% | ? | nt | 1.0% | 4.3%
COc1ccc(OCCn2cc(/C(N)=N/O)c3ccccc32)cc1 | -11.6% | -17.1% | -57.4* | 6.2% | ? | -5.0%
O=C(Nc1ccc(F)cc1F)c1cc(-c2ccc(Cl)cc2)on1 | -13.6% | -0.8% | nt | 0.9% | ? | 4.6%
COc1cc(C(CC(=O)N2CCCC2)c2c(OC)cc(OC)c3c(-c4ccccc4)cc(=O)oc23)cc(OC)c1OC (centres undefined) | -31.2% | ? | ? | -12.1% | ? | ?
COCC(C)NC(C(=O)Nc1cccc(C(C)=O)c1)c1ccccc1 (centres undefined) | 7.1% | -4.8% | -3.2 | 2.6% | -12.0% | -4.7%
CCn1c(CC(=O)Nc2ccccc2C)nnc1SCC(=O)NC1CCCC1 | 14.2% | 5.6% | -9.1 | -7.1% | -15.8% | 4.0%

Screening results (PubChem)
